From PubChem BioAssay AID1779 (Sanford-Burnham Center for Chemical Genomics, 2009)
Among all 290,000 compounds or so, about 160 (0.055%) were called active. No stated cut-off is given here; in the data, active means inhibition above about 50%; inactive means the rest. Shown is part of a subset that was picked to be rich in actives.

These compounds were tested against Tyrosine-protein phosphatase non-receptor type 22 (Homo sapiens) (UniProt Q9Y2R2) (assay: PTPN22 lymphoid phosphatase activity blockers – biochemical, fluorescence intensity, uHTS (AID 1779;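 further: plate controls were vehicle with enzyme for no effect and no enzyme for full effect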)). Details: recombinant LYP phosphatase, at 11.5 µM, hits give high values.
Tyrosine-protein phosphatase non-receptor type 22 (Homo sapiens), sequence (Q9Y2R2 whole entry, looked up): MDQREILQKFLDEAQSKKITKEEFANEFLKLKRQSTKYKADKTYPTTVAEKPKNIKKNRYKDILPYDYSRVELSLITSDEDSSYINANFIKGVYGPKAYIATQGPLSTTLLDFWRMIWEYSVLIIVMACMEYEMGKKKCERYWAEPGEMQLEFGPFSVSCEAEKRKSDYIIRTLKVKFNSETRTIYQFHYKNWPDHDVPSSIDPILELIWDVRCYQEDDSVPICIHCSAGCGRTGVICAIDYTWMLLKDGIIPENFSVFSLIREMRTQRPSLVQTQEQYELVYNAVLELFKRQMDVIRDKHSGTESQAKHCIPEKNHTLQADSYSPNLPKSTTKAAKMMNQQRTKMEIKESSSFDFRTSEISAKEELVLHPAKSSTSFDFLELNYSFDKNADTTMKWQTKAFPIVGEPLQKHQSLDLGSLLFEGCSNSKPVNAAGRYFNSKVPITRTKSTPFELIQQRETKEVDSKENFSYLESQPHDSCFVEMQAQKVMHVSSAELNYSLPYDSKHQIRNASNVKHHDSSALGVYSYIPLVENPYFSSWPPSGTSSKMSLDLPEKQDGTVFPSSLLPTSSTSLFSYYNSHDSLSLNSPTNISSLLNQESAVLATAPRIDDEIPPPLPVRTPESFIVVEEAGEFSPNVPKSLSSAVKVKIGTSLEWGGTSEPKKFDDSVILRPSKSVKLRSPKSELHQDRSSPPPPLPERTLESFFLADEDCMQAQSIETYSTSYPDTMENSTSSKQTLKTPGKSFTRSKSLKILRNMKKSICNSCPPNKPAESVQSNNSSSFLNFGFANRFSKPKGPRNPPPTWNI

inhibition, active:
Cc1cc(NC(=O)Cn2c(=O)n(CCCCC(=O)NC3CCN(Cc4ccccc4)CC3)c(=O)c3ccccc32)n[nH]1 73.8%
N/C(=N\N=C\c1ccc2c(c1)OCO2)SC1CC(=O)N(c2ccc(C(=O)O)cc2)C1=O (stereo unspecified) 70%
Cc1ccc(S(=O)(=O)c2nc(-c3ccccc3)oc2NCCN2CCOCC2)cc1 67.9%
CSCC[C@H](NC(=O)Nc1cccc(C(F)(F)F)c1)C(=O)O 61.2%
COc1cc(SC#N)ccc1N=Cc1c(C)[nH]n(-c2ccc(Cl)cc2)c1=O 80.6%
CCOC(=O)c1sc2nc3c(SCCC(=O)O)cc(C(=O)c4cc(OC)ccc4O)cn3c(=O)c2c1C 53.3%
Cc1ccc2c(c1)N(C(=O)CCC(=O)NCc1cccc(Br)c1)CC(C)O2 (stereo unspecified) 90.4%
CCCCC(C(=O)OCC)C(N)Cc1ccc(F)cc1 (stereo unspecified) 89.5%
CCOc1ccc(C2C(C#N)=C(N)Oc3cc(C)n(CCN4CCOCC4)c(=O)c32)cc1OCC (stereo unspecified) 61.4%
COc1cccc(/C=N/NC(=O)c2cc3cc([N+](=O)[O-])ccc3s2)c1O 73.6%
CCCc1cc(-c2n[nH]c(=S)n2CC(C)C)cs1 58.3%

inhibition, inactive:
O=C(NCCc1ccccn1)C1CCN(S(=O)(=O)c2ccc(Cl)cc2)CC1 -6.8%
CCN(CC)CCNC(=O)C1CCN(S(=O)(=O)N2CCCCC2)CC1 -7.2%
C[C@]12C=CC(=O)C=C1CC[C@@H]1[C@@H]2C(=O)C[C@@]2(C)[C@H]1CC[C@]2(O)C(=O)CO -5.9%
COc1ccccc1OCC(=O)OCC(=O)Nc1ncc(Cl)cc1Cl -9.7%
CCN(CC)CCN(Cc1cc2cc3c(cc2[nH]c1=O)OCCO3)C(=S)NCCCOC -16.1%
COc1ccc(N(C(=O)CNC(=O)c2ccco2)C(C(=O)NCC2CCCO2)c2ccccc2)cc1 (stereo unspecified) -11.7%
N/C(=N\N=C\c1ccco1)SC1CC(=O)N(c2ccc(C(=O)O)cc2)C1=O (stereo unspecified) 1.7%
Cc1c(C(=O)NNC(=S)NCc2ccc(Cl)cc2)oc2ccccc12 -1.3%
COc1ccc(COc2ccc(S(=O)(=O)N3CCCC3)cc2C(N)=O)cc1F -6%
c1ccn(-c2ccc(-c3ccn[nH]3)cc2)c1 -5.9%
CSc1nc2ccc(NS(=O)(=O)c3ccc(Cl)s3)cc2s1 1.1%
O=C(O)CC/C(=N/NC(=O)c1cn(-c2ccccc2)nc1-c1ccccc1)C(=O)O -3.5%
Cn1c(C(=O)NC2CCCCC2)cc2sccc21 -4.8%
CN(C)CCCN1C(=O)CSC1c1ccccc1 (stereo unspecified) -5.4%
CC(C)c1c(O)c2c(n(-c3ccccc3)c1=O)CCCC2 1%
O=C1C2C(C(=O)N1/N=C/c1ccc([N+](=O)[O-])o1)C1C=CC2C12CC2 (stereo unspecified) -11.3%
CCOC(=O)c1ccc(-c2ccc3c(=O)c4ccccc4n(C)c3c2)cc1F -15.2%
CCOC(=O)C1CCN(C(=O)Nc2ccc3nc(C)c(C)nc3c2)CC1 -2.2%
COc1ccc(-c2nc(SC)n(C(=O)c3ccco3)n2)cc1 -4.5%
O=C(NC1CCCCCC1)C(=O)NC1CCCC1 -2.9%
Cc1ccc2c(c1)N(C(=O)CCC(=O)NCc1ccccc1)CC(C)O2 (stereo unspecified) -6.7%
CCN(CC)S(=O)(=O)c1ccc(N2CCOCC2)c(NC(=O)Cc2cccc3ccccc23)c1 -0.8%
Cc1ccc2nsnc2c1NC(=O)CCl -1.6%
CC(=O)c1sc(NC(=O)C(C)Oc2ccc3c(C)cc(=O)oc3c2)nc1C (stereo unspecified) -5.1%
CN(C)CCCNc1nc(-c2ccccc2)nc2ccccc12 -1.4%
CCCCOc1ccc(CN2CCSCC2)cc1 -4.9%
CCc1nnc(NS(=O)(=O)c2ccc(NC(=O)c3cccc4ccccc34)cc2)s1 1.6%
Cc1cc([N+](=O)[O-])ccc1N1C(=O)c2ccc(C(=O)Nc3ccccc3C(=O)O)cc2C1=O -5.4%
Cc1ccc(C)c(CN2C(=O)COc3ccccc32)c1 -5.6%
CCOC(=O)N1CCN(S(=O)(=O)c2cc(Br)cc3c2N(C(C)=O)C(C)C3)CC1 (stereo unspecified) 3%
O=S(=O)(CCCc1ccccc1)c1ncn[nH]1 -3%
CO/C([O-])=N/c1c[n+](-c2ccc(Cl)cc2)no1 -3.1%
Cn1c(SCC(=O)N2CCN(c3ccccc3)CC2)nnc1-c1ccco1 -8.2%
O=C(NCc1ccc(F)cc1)c1c2c(nc3ccccc13)CCC2 3.5%
CCOC(=O)CSc1nc2ccccc2c(=O)n1CC 1.2%
COc1cc(/C=N/NC(=O)c2ccc(O)cc2)ccc1OCC(=O)Nc1cccc([N+](=O)[O-])c1 -5.1%
COc1ccc(NC(=O)CN2C(=O)/C(=C3\SC(=S)N(C4CCS(=O)(=O)C4)C3=O)c3ccccc32)cc1 (stereo unspecified) -5.2%
Brc1cccc(C2Nc3cccc4cccc(c34)N2)c1 -6.2%
Cc1c(N=Cc2cc(Br)cc(Br)c2O)cccc1C(=O)O -7.4%
CCCC(=O)Nc1ccc(Cl)c(NC(=O)CC)c1 -12.2%
O=C(NNc1c(Cl)cccc1Cl)c1cccs1 -4.8%
NC(=O)Nc1ccc(C(=O)OCC(=O)Nc2cccc(S(=O)(=O)NC3=NCCCCC3)c2)cc1 -1.2%
Cc1cc(Cl)ccc1OCc1n[nH]c(=S)n1C1CCCCC1 4%
CC1=NN(C(=O)Cn2ccc([N+](=O)[O-])n2)C(O)(C(F)(F)F)C1 (stereo unspecified) -3.6%
Cc1cccn2c(=O)c3cc(C(=O)NC4CCCCC4)c(=N)n(CCN4CCOCC4)c3nc12 -35.6%
CC(=O)Nc1ccc(NC(=O)CSc2ccc(-c3sc(C)nc3C)nn2)cc1 -10.3%
COc1ccc(Cn2c3nc4ccccc4nc3c3c(=O)n(Cc4ccco4)cnc32)cc1 24.1%
COc1ccc(C(=O)Nc2cccc(C(=O)N3CCCC3)c2)cc1 -7.1%
O=C(O)CCC(=O)Nc1ccccc1C(=O)NCCc1ccccc1 2.9%
COc1cccc(-c2onc3ccc(C(=O)/C=C/N(C)C)cc23)c1 2.8%
